Data reported in PubChem BioAssay (NCATS).
Records with an inconclusive call do not appear. Where a call stands in place of a potency, no number is given. Calls of active or inactive are those of the source. Calls follow the shape of the dose curve; as a rule, active = well fitted inhibition curve with a large enough effect; inconclusive = small, poorly fitted or top-dose-only effect; inactive = flat fitted curve, though single readings scatter.

Each compound was assayed against Calcium and integrin-binding protein 1 (Homo sapiens) (UniProt Q99828) (assay: Primary qHTS for Identification of Calcium Integrin Binding Protein 1 (CIB1) Competitor (AID 1508620;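 also: GST tagged CIB1 binding a fluorescein labelled alphaIIb integrin peptide tracer; top concentration of the series differs between compounds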)). Details: CIB1-GST / FITC-alphaIIb peptide fluorescence polarization; series mostly up to 114 µM.
Chain of Calcium and integrin-binding protein 1 (Homo sapiens) (Q99828 whole entry, looked up): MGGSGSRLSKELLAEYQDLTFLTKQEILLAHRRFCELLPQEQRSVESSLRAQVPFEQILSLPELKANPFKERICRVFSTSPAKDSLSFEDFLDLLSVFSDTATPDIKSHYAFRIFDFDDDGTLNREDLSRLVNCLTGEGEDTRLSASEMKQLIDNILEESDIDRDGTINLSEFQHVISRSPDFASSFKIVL
Summary of the method: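 Fluorescence polarization competition: CIB1-GST (1 uM final) preincubated with compound 15 min at room temperature, then FITC-labeled alphaIIb peptide (100 nM final) added for another 15 min. Polarization read at Ex 480/Em 540.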

SMILES	Potency
CN(C)C/C=C/C(=O)Nc1cccc(C(=O)Nc2ccc(Nc3nccc(-c4cccnc4)n3)cc2)c1	inactive
COc1ccc(-c2cnc3ccc(NCc4ccc(S(N)(=O)=O)cc4)nn23)cc1OC	inactive
COc1c2c(c(C)c3c1C(=O)OC3)O[C@@]1(C)CCC3(C(C)(C)O)OC(=O)CC[C@]3(C)[C@H]1C2 (some centres undefined)	inactive
CC(C)S(=O)(=O)N[C@H]1CCOC[C@@H]1c1ccc(-c2ccc(C#N)s2)cc1	inactive
COc1ccc(/C=C/C(=O)O[C@@H]2[C@@H](O)[C@@H](O)[C@H](O[C@@H]3C=C(CO)[C@H]4[C@H](O[C@@H]5O[C@H](CO)[C@@H](O)[C@H](O)[C@H]5O)OC=C[C@H]43)O[C@H]2C)cc1O	inactive
CC1CCCCN1S(=O)(=O)c1ccc(N2CCCC2=O)cc1 (centres undefined)	inactive
COc1cc(Nc2nc3ccccc3nc2NS(=O)(=O)c2ccc(NC(=O)c3ccc(OC)c(C)c3)cc2)cc(OC)c1	inactive
CCc1cc(CN2CC(C(=O)O)C2)sc1-c1noc(-c2ccc(Oc3ccccc3)cc2)n1	inactive
Nc1ncnc2c1nc(N)n2[C@@H]1O[C@H](CO)[C@@H](O)[C@H]1O	inactive
